Data taken from PubChem BioAssay AID1159580 (chemical genetic matrix, 2015).
Where “and” joins values, the source holds several entries; their conditions need not be identical. Identical values can stand only once. Among all 5,500 compounds or so, about 2,000 (36%) were called active. Inconclusive results (about 18%) are left out. Cut-off read from the data, not from the text of the source: active = normalized growth mostly below about 0.91 (no sharp cut-off); inconclusive = no clear call, values can overlap the other calls; inactive = mostly above about 0.92. Some of the results follow.

Assay: chemical genetic growth profiling, strain panel (AID 1159580);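 note: tested at 20 µM; growth read once vehicle control cultures reached saturation at 30 °C; 1 = growth at the plate median or of vehicle wells; lower values mean less growth of the strain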
Settings: S. cerevisiae deletion strains, growth OD

Measured: normalized growth

O=C1OC(c2ccc(O)cc2)(c2ccc(O)cc2)c2ccccc21
active: locus YDR334W, strain swr1, active compounds read low 0.897 | locus YER155C, strain BEM2 (second series), active compounds read low 0.826
inactive: locus YAL013W, strain DEP1, active compounds read low 0.999 | locus YAL021C, strain ccr4, active compounds read low 0.977 | locus YAL026C, strain drs2, active compounds read low 0.978 | locus YAL030W, strain snc1, active compounds read low 0.994 | locus YBL061C, strain skt5, active compounds read low 0.984 | locus YBR009C, strain hhf1, active compounds read low 0.988 | locus YBR021W, strain FUR4, active compounds read low 1.01 | locus YBR023C, strain chs3, active compounds read low 0.994 | locus YBR171W, strain sec66, active compounds read low 0.981 | locus YBR229C, strain ROT2, active compounds read low 0.997 | locus YBR231C, strain swc5, active compounds read low 0.974 | locus YBR279W, strain paf1, active compounds read low 0.988 | locus YCL011C, strain gbp2, active compounds read low 0.968 | locus YCL016C, strain dcc1, active compounds read low 1.01 | locus YCL029C, strain bik1, active compounds read low 0.972 | locus YCL061C, strain MRC1, active compounds read low 1 | locus YCL069W, strain vba3, active compounds read low 0.969 | locus YCR088W, strain abp1, active compounds read low 1 | locus YDL005C, strain med2, active compounds read low 0.97 | locus YDL035C, strain GPR1, active compounds read low 0.986 | locus YDL040C, strain nat1, active compounds read low 0.986 | locus YDL074C, strain BRE1, active compounds read low 0.98 | locus YDL101C, strain DUN1, active compounds read low 0.98 | locus YDL134C, strain PPH21, active compounds read low 0.989 | locus YDL185W, strain tfp1, active compounds read low 0.954 | locus YDL192W, strain arf1, active compounds read low 0.974 | locus YDR001C, strain nth1, active compounds read low 0.965 | locus YDR069C, strain doa4, active compounds read low 0.959 | locus YDR101C, strain arx1, active compounds read low 0.973 | locus YDR137W, strain rgp1, active compounds read low 0.976 | locus YDR150W, strain NUM1, active compounds read low 1 | locus YDR159W, strain sac3, active compounds read low 0.969 | locus YDR162C, strain NBP2, active compounds read low 0.992 | locus YDR195W, strain ref2 0.973 | locus YDR297W, strain sur2, active compounds read low 0.996 | locus YDR318W, strain mcm21, active compounds read low 0.949 | locus YDR335W, strain msn5, active compounds read low 0.97 | locus YDR388W, active compounds read low 0.973 | locus YDR392W, strain spt3, active compounds read low 0.958 | locus YDR502C, strain sam2, active compounds read low 0.96 | locus YEL003W, strain gim4, active compounds read low 0.964 | locus YEL037C, strain rad23, active compounds read low 0.983 | locus YEL061C, strain CIN8 (second series), active compounds read low 0.962 | locus YEL061C, strain CIN8, active compounds read low 0.996 | locus YER015W, strain faa2, active compounds read low 0.977 | locus YER016W, strain bim1, active compounds read low 0.984 | locus YER110C, active compounds read low 0.971 | locus YER111C, strain swi4, active compounds read low 0.995 | locus YER155C, strain BEM2, active compounds read low 0.994 | locus YER167W, strain BCK2, active compounds read low 0.997 | locus YFR010W, strain ubp6, active compounds read low 0.975 | locus YGL078C, strain dbp3, active compounds read low 0.984 | locus YGL086W, strain mad1, active compounds read low 0.992 | locus YGL167C, strain pmr1, active compounds read low 0.983 | locus YGL173C, strain kem1, active compounds read low 0.996 | locus YGL227W, strain vid30, active compounds read low 0.987 | locus YGL240W, strain doc1, active compounds read low 0.965 | locus YGL248W, strain PDE1, active compounds read low 0.996 | locus YGL253W, strain hxk2, active compounds read low 0.969 | locus YGR135W, strain pre9, active compounds read low 0.964 | locus YGR252W, strain gcn5, active compounds read low 1.03 | locus YHR013C, strain ard1, active compounds read low 0.954 | locus YHR027C, strain rpn1, active compounds read low 0.982 | locus YHR030C, strain SLT2, active compounds read low 0.986 | locus YHR079C, strain IRE1 (second series), active compounds read low 0.96 | locus YHR079C, strain IRE1, active compounds read low 0.953 | locus YHR094C, strain hxt1, active compounds read low 0.971 | locus YHR129C, strain ARP1, active compounds read low 0.995 | locus YHR142W, strain chs7, active compounds read low 0.977 | locus YHR200W, strain rpn10, active compounds read low 0.967 | locus YIL066C, strain RNR3, active compounds read low 0.996 | locus YIL073C, strain SPO22, active compounds read low 0.844 | locus YIL125W, strain kgd1, active compounds read low 0.956 | locus YIR030C, strain dcg1, active compounds read low 0.985 | locus YJL092W, strain hpr5, active compounds read low 0.995 | locus YJL095W, strain BCK1 (second series), active compounds read low 0.977 | locus YJL095W, strain BCK1, active compounds read low 1.04 and 0.981 | locus YJL115W, strain asf1, active compounds read low 0.972 | locus YJL129C, strain trk1, active compounds read low 0.949 | locus YJL134W, strain LCB3, active compounds read low 0.988 | locus YJL154C, strain vps35, active compounds read low 0.972 | locus YJL164C, strain tpk1, active compounds read low 0.987 | locus YJL166W, strain qcr8, active compounds read low 0.983 | locus YJL168C, strain set2, active compounds read low 0.974 | locus YJL187C, strain SWE1 (second series), active compounds read low 0.991
